# Where a name gives a salt, the structure may show the parent alone.
# Assays:
# [1] = system: Staphylococcus aureus MW2 delta-mecA (mecA-); assay: normalized GFP fluorescence (growth of mecA- strain) (fraction of control range); higher = more growth of mecA- strain; conditions: compound concentration: 150 uM; cefoxitin: subinhibitory; fluorescent label: GFP
# Method in brief: (§1)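 A 1:1 mix of pre-induced S. aureus MW2 cells, DsRed-labeled with the gene and GFP-labeled without it, was grown in LB with a daily-set subinhibitory antibiotic dose on 150 μM compound (1.5% DMSO) in 1536-well plates, single replicate. Growth lasted 20 h at 37 °C, 90% humidity, without shaking, and DsRed (540/590) and GFP (485/520) were then read. Channels were scaled per plate to single-strain control medians, and plates with high untreated ratios and rows with DsRed/GFP >10 were removed.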
# [2] = system: Staphylococcus aureus MW2 (mecA+); assay: normalized DsRed fluorescence (growth of mecA+ strain) (fraction of control range); higher = more growth of mecA+ strain; conditions: compound concentration: 150 uM; cefoxitin: subinhibitory; fluorescent label: DsRed
# Method in brief: as §1
Structure (SMILES),normalized GFP fluorescence [1],normalized DsRed fluorescence [2]
CNCC(O)c1ccc(O)cc1 (centres undefined) [Synephrine (Oxedrine)],0.516,0.777
O=P1(NCCCl)OCCCN1CCCl (centres undefined),0.399,0.711
CC[C@@H](CO)NC(=O)[C@@H]1C=C2c3cccc4c3c(cn4C)C[C@H]2N(C)C1,0.269,0.713
O=c1n(Cl)c(=O)n(Cl)c(=O)n1Cl,0.337,0.35
Cl[C@H]1[C@H](Cl)[C@@H](Cl)[C@@H](Cl)[C@H](Cl)[C@H]1Cl,0.612,0.538
O=P1(N(CCCl)CCCl)NCCCO1 (centres undefined),0.58,0.629
CC1(C)C(C=C(Cl)Cl)C1C(=O)OCc1cccc(Oc2ccccc2)c1 (centres undefined),0.134,0.704
COC(=O)C(c1ccccc1)C1CCCCN1 (centres undefined),0.277,0.737
C[N+]1(C)[C@@H]2CC[C@H]1C[C@@H](OC(=O)C(CO)c1ccccc1)C2 (some centres undefined),0.479,0.574
Oc1cccc2cccnc12,0.00976,0.0478
C[N+]1(C)CCCC(OC(=O)C(O)(c2ccccc2)c2ccccc2)C1 (centres undefined),0.765,0.852
C[C@H]1CNCCc2ccc(Cl)cc21 [Lorcaserin HCl],0.467,0.636
CCN(C(C)=O)c1cccc(-c2ccnc3c(C#N)cnn23)c1,0.782,0.598
NCC1(CC(=O)O)CCCCC1,0.647,0.674
COP(=O)(OC)C(O)C(Cl)(Cl)Cl (centres undefined),0.2,0.658
C#C[C@]1(O)C=C[C@H]2[C@@H]3CCC4=CC(=O)CC[C@@H]4[C@H]3CC[C@@]21CC [Gestodene],0.342,0.279
CN1C(=O)C(O)N=C(c2ccccc2)c2cc(Cl)ccc21 (centres undefined),0.205,0.691
C[N+]1([O-])[C@@H]2CC[C@H]1C[C@@H](OC(=O)C(CO)c1ccccc1)C2 (some centres undefined),0.483,1.24
NCCCNCCSP(=O)(O)O,0.429,0.76
CO[C@]12C[C@@H](COC(=O)c3cncc(Br)c3)CN(C)[C@@H]1Cc1cn(C)c3cccc2c13,0.411,0.751
C[C@@H]1O[C@@H](O[C@@H]2C=C3CC[C@@H]4[C@H](CC[C@]5(C)[C@@H](c6ccc(=O)oc6)CC[C@]45O)[C@@]3(C)CC2)[C@H](O)[C@H](O)[C@H]1O,0.198,0.926
CCN(C)C(=O)Oc1cccc([C@H](C)N(C)C)c1,0.23,0.742
CCOC(=O)c1cncn1C(C)c1ccccc1 (centres undefined),0.248,0.732
C#CCN(C)[C@H](C)Cc1ccccc1,0.853,0.547

Structure (SMILES),normalized GFP fluorescence [1],normalized DsRed fluorescence [2]
C[N+]12CCC(CC1)C(OC(=O)C(O)(c1ccccc1)c1ccccc1)C2 (centres undefined),0.468,0.579
CC(=O)O[C@H]1C[C@@H]2CC[C@@H]3[C@H](CC[C@@]4(C)[C@H]3C[C@H]([N+]3(C)CCCCC3)[C@@H]4OC(C)=O)[C@@]2(C)C[C@@H]1[N+]1(C)CCCCC1 [Pancuronium (Pavulon)],0.324,0.578
COc1cc2c(c(OC)c1OC)-c1ccc(OC)c(=O)cc1[C@@H](NC(C)=O)CC2,0.0184,0.897
CN1CCN(C(=O)O[C@H]2c3nccnc3C(=O)N2c2ccc(Cl)cn2)CC1,0.334,0.793
NCC(CC(=O)O)c1ccc(Cl)cc1 (centres undefined),0.683,0.941
N[C@@H](Cc1ccc(N(CCCl)CCCl)cc1)C(=O)O,0.309,0.612
C[C@]12CCC(=O)C(O)=C1CC[C@@H]1[C@@H]2CC[C@]2(C)C(=O)CC[C@@H]12 [Formestane],0.477,0.7
COc1ccc(C(CN(C)C)C2(O)CCCCC2)cc1 (centres undefined),0.6,0.623
C=C1C[C@@H]2[C@H](CC[C@]3(C)C(=O)CC[C@@H]23)[C@@]2(C)C=CC(=O)C=C12 [Exemestane],0.367,0.545
CC[C@H](C)[C@H]1O[C@]2(C=C[C@@H]1C)C[C@@H]1C[C@@H](C/C=C(\C)[C@@H](O[C@H]3C[C@H](OC)[C@@H](O[C@H]4C[C@H](OC)[C@@H](O)[C@H](C)O4)[C@H](C)O3)[C@@H](C)/C=C/C=C3\CO[C@@H]4[C@H](O)C(C)=C[C@@H](C(=O)O1)[C@]34O)O2.CO[C@H]1C[C@H](O[C@H]2[C@H](C)O[C@@H](O[C@@H]3/C(C)=C/C[C@@H]4C[C@@H](C[C@]5(C=C[C@H](C)[C@@H](C(C)C)O5)O4)OC(=O)[C@@H]4C=C(C)[C@@H](O)[C@H]5OC/C(=C\C=C\[C@@H]3C)[C@]54O)C[C@@H]2OC)O[C@@H](C)[C@@H]1O,0.294,0.502
CCCC(C)(COC(N)=O)COC(=O)NC(C)C (centres undefined),0.54,1.05
CC(C)C[C@H]1C(=O)N2CCC[C@H]2[C@]2(O)O[C@](NC(=O)[C@@H]3C=C4c5cccc6[nH]c(Br)c(c56)C[C@H]4N(C)C3)(C(C)C)C(=O)N12,0.246,1.03
CNc1ccc(C(=O)CC(O)CCC(C)C2OC(=O)CC(O)CC(=O)CC(O)CC(O)CC(O)CC(O)CC3(O)CC(O)C(C(=O)OC)C(CC(O[C@@H]4O[C@H](C)[C@@H](O)[C@H](N)[C@@H]4O)/C=C/C=C/C=C/C=C/C=C/C=C/C=C/C2C)O3)cc1.COC(=O)C1C(O)CC2(O)CC(O)CC(O)CC(O)CC(O)CC(=O)CC(O)CC(=O)OC(C(C)CCC(O)CC(=O)c3ccc(N)cc3)C(C)/C=C/C=C/C=C/C=C/C=C/C=C/C=C/C(O[C@@H]3O[C@H](C)[C@@H](O)[C@H](N)[C@@H]3O)CC1O2 (some centres undefined),0.675,0.626
CCCN1C[C@H](CSC)C[C@@H]2c3cccc4[nH]cc(c34)C[C@H]21 [Pergolide mesylate],0.105,1.03
CN(C)C(=O)Oc1ccc[n+](C)c1,0.22,0.58
CC(C)c1cccc(C(C)C)c1O,0.257,0.882
CC[C@@H](C(N)=O)N1CCCC1=O,0.416,1.14
Cc1cccc([C@H](C)c2c[nH]cn2)c1C [Dexmedetomidine],0.289,0.702
CC(=O)O[C@H]1C[C@H](O[C@H]2[C@@H](O)C[C@H](O[C@H]3[C@@H](O)C[C@H](O[C@H]4CC[C@@]5(C)[C@H](CC[C@@H]6[C@@H]5C[C@@H](O)[C@]5(C)[C@@H](C7=CC(=O)OC7)CC[C@]65O)C4)O[C@@H]3C)O[C@@H]2C)O[C@H](C)[C@H]1O[C@@H]1O[C@H](CO)[C@@H](O)[C@H](O)[C@H]1O,0.391,0.766
C[C@@H]1CC[C@H]2[C@@H](C)C(=O)O[C@@H]3O[C@@]4(C)CC[C@@H]1[C@]32OO4 [Artemisinin],0.505,0.66
Cc1c(N)nc(C(CC(N)=O)NCC(N)C(N)=O)nc1C(=O)NC(C(=O)NC(C)C(O)C(C)C(=O)NC(C(=O)NCCc1nc(-c2nc(C(=O)NCCC[S+](C)C)cs2)cs1)C(C)O)C(O[C@@H]1O[C@@H](CO)[C@@H](O)[C@H](O)[C@@H]1O[C@H]1O[C@H](CO)[C@@H](O)[C@H](OC(N)=O)[C@@H]1O)c1cnc[nH]1 (some centres undefined),0.114,0.862
Cc1ccc(-c2nc3ccc(C)cn3c2CC(=O)N(C)C)cc1,0.38,0.527
CC(NC(C)(C)C)C(=O)c1cccc(Cl)c1 (centres undefined) [Amfebutamone (Bupropion)],0.395,0.602
Nc1ccncc1,0.334,0.715

Structure (SMILES),normalized GFP fluorescence [1],normalized DsRed fluorescence [2]
CNCC(=O)c1ccc(O)c(O)c1 [Adrenalone HCl],0.708,0.797
CNC(C)(C)Cc1ccccc1,0.75,0.831
CC(NC(C)(C)C)C(=O)c1cccc(Cl)c1 (centres undefined),0.332,0.882
O=C(O)CCCc1ccc(N(CCCl)CCCl)cc1,0.418,1.38
CN1[C@@H]2CC[C@H]1C[C@@H](OC(=O)[C@H](CO)c1ccccc1)C2,0.693,0.664
COc1ccc2c(c1)[C@]13CCCC[C@@H]1[C@H](C2)N(C)CC3,0.241,1.04
CC(Cc1ccc(O)cc1)NCC(O)c1cc(O)cc(O)c1 (centres undefined),0.322,0.737
CN(C)C(=O)Oc1cccc([N+](C)(C)C)c1,0.41,1.1
NC(=O)CN1CCCC1=O,0.168,0.628
CN1[C@@H]2C[C@@H](OC(=O)[C@H](CO)c3ccccc3)C[C@H]1[C@@H]1O[C@@H]12,0.83,0.7
CC(C)[N+](C)(CCC(C(N)=O)(c1ccccc1)c1ccccc1)C(C)C,0.202,0.447
C[C@]12CC[C@H]3[C@@H](CCC4=CC(=O)CC[C@@]43C)[C@@H]1CC[C@@H]2O,0.501,0.506
Cn1c(CCCC(=O)O)nc2cc(N(CCCl)CCCl)ccc21 [Bendamustine HCL],0.659,0.83
C=CCN1CC[C@]23c4c5ccc(O)c4O[C@H]2C(=O)CC[C@@]3(O)[C@H]1C5,0.642,0.643
CC(C)N(CCNC(=O)CN1CCCC1=O)C(C)C [Pramiracetam],0.568,0.402
N[C@@H]1C[C@H]1c1ccccc1.N[C@H]1C[C@@H]1c1ccccc1,0.546,0.701
CC[C@@H](c1cccc(O)c1)[C@@H](C)CN(C)C,0.313,0.724
CCC1(c2ccc(N)cc2)CCC(=O)NC1=O (centres undefined),0.425,0.946
COc1ccc(OC)c(C(O)C(C)N)c1 (centres undefined),0.864,0.526
C#C[C@]1(O)CC[C@H]2[C@@H]3CCC4=CC(=O)CC[C@]4(C)[C@H]3CC[C@@]21C,0.473,0.916
CCCC(C)C1(CC)C(=O)NC(=S)NC1=O (centres undefined),0.288,0.518
CN1C[C@H](C(=O)N[C@]2(C)O[C@@]3(O)[C@@H]4CCCN4C(=O)[C@H](Cc4ccccc4)N3C2=O)C[C@@H]2c3cccc4[nH]cc(c34)C[C@H]21,0.246,0.753
CN1C(=O)CCS(=O)(=O)C1c1ccc(Cl)cc1 (centres undefined),0.212,0.676
CC(O)(CS(=O)(=O)c1ccc(F)cc1)C(=O)Nc1ccc(C#N)c(C(F)(F)F)c1 (centres undefined) [Bicalutamide (Casodex)],0.0167,0.707

# Source: the supplement of paper PMC7695840
